Bioassay records: PubChem BioAssay, National Center for Advancing Translational Sciences (NCATS)
An excerpt weighted towards active compounds, which were near 0.9% of everything screened.
BLM helicase inh: blocks DNA unwinding by human BLM helicase | AID 2528 | recombinant BLM DNA unwinding, fluorescence dequenching | 350,000 compounds, 0.2% hits | Potency, µM (titrated, usually from 56.1 µM), actives largely listed as inhibitors; note: nearly all actives have a fitted effect of over 35% in size
TexasRed fluor: Texas Red fluorescence interference in TRb-SRC2 counter-screen; AID 1479; Potency, µM (highest dose often 106 µM); 280,000 compounds, 0.29% hits; TRb/SRC2 Texas Red total fluorescence interference; active = well fitted curve in either direction with a large enough effect; inconclusive = small, poorly fitted or top-dose-only effect
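Human TRβ ligand-binding domain (0.6 uM) and Texas Red SRC2 peptide (20 nM) in Tris buffer with 1 uM T3 and 5% DMSO were incubated with pinned compound for 5 hr at ambient temperature. Total fluorescence was computed as S + 2P (555/632 nm).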
APE1 inh: APE1 (human) endonuclease inhibition | Potency, µM (top dose mostly 65.8 µM), hits mostly inhibitors | recombinant APE1, TAMRA/BHQ-2 abasic DNA cleavage fluorescence | 350,000 compounds, 0.35% hits | AID 2517 | P27695; note: nearly all actives have a fitted effect of over 55% in size
Target sequence (P27695 whole entry, looked up): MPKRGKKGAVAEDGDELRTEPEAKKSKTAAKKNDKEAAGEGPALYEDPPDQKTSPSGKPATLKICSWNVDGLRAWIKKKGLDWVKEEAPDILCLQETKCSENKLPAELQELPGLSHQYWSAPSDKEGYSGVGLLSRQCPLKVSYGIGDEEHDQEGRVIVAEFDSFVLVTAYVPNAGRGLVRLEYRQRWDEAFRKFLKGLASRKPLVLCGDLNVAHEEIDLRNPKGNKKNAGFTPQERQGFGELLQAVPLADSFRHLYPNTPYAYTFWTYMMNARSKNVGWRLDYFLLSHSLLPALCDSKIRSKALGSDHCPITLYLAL
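Kinetic fluorescence read (525 ex/598 em nm, three reads 60 s apart) of AP-site incision; signal = third minus first read. Enzyme 0.75 nM, dual-labelled THF duplex 50 nM, compound preincubation 15 min RT.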
RECQ1 inh-1: blocks DNA unwinding by human RECQ1 | P46063 | RECQ1 DNA unwinding, red fluorescence kinetic read | Potency, µM (series often up to 57.3 µM), usual class: inhibitors | 240,000 compounds, 0.54% hits; note: nearly all actives have a fitted effect of over 30% in size
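RECQ1T1 50 nM; forked duplex (20 bp + 30-nt ss tails) 200 nM, ATP 2 mM final; pH 8.0, 2 mM MgCl2, 2.5 ug/ml poly(dI-dC); 15 min compound preincubation; discontinuous kinetic read over 2 h at RT.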
TRb SRC2 PPI: disrupts binding of human TR beta to SRC2; Potency, µM (highest dose often 106 µM), actives largely listed as inhibitors; TRbeta-SRC2 peptide binding, fluorescence polarization; receptor liganded with 1 µM T3; 280,000 compounds, 0.065% hits; AID 1469; P10828; note: nearly all actives have a fitted effect of over 50% in size
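Polarization signal, normalized between peptide-alone and full complex controls, measured compound effects on T3-liganded human TRb LBD (0.6 uM) binding 20 nM Texas Red SRC2 peptide after 5 hr.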
GoLoco inh red: blocks human Gai1 binding to RGS12 GoLoco peptide, red readout; P63096; Gai1:RGS12 GoLoco peptide FP, rhodamine, 10 min; Potency, µM (series often up to 61.6 µM), usual class: inhibitors; 230,000 compounds, 0.44% hits; AID 880; active = well fitted inhibition curve with a large enough effect, not every such curve was filed as active; inactive = no such curve, though single readings can be large or run the other way; note: nearly all actives have a fitted effect of over 30% in size
RECQ1 inh conf: confirmation of human RECQ1 helicase inhibitors; Potency, µM (titrated, usually from 229 µM), hits mostly inhibitors; 610 compounds, 28% hits; shares compounds with RECQ1 inh-1; RECQ1 helicase DNA unwinding, fluorescence; note: nearly all actives have a fitted effect of over 45% in size
RECQ1 ADP FP: ADP displacement flagged in RECQ1 inhibitor counter-screen; ADP fluorescence polarization displacement counterscreen; Potency, µM (series often up to 228 µM), hits mostly inhibitors; 530 compounds, 27% hits; AID 2711; shares compounds with RECQ1 inh-1; note: nearly all actives have a fitted effect of over 45% in size
RECQ1 inh-2: confirmation of human RECQ1 helicase inhibitors | shares compounds with RECQ1 inh-1 | recombinant RECQ1 DNA unwinding, red fluorescence | Potency, µM (series often up to 119 µM), actives largely listed as inhibitors | AID 504841 | 1,100 compounds, 15% hits; note: nearly all actives have a fitted effect of over 50% in size
Hits are given with their value; [ ] = another dose, or the depositor's remark. Unless noted, calls come from the whole dose curve; as a rule, active = well fitted curve in the direction sought with a large enough effect; inconclusive = small, poorly fitted or top-dose-only effect, or another doubt; inactive = no such curve, though single readings can be large; an effect the other way counts as inactive or inconclusive.

Results for CC(C)c1cccc2c([Si](C)(C)C)c3c(nc12)-c1cccc(=O)n1C3 ?
BLM helicase inh: inactive; TexasRed fluor: inactive; APE1 inh: inactive; RECQ1 inh-1: inactive; TRb SRC2 PPI: inactive; GoLoco inh red: inactive

How did Cc1cc(NC(=O)CCSc2ccccc2)ccc1Br do in these assays?
BLM helicase inh: inactive; TexasRed fluor: inactive; APE1 inh: inactive; RECQ1 inh-1: 3.55µM; TRb SRC2 PPI: inactive; GoLoco inh red: inactive; RECQ1 inh-2: inactive

Results for CN(C)c1ccc(/C=C2\SC(=S)N(Nc3ncc(C(F)(F)F)cc3Cl)C2=O)cc1 ?
BLM helicase inh: inactive; TexasRed fluor: inactive; APE1 inh: inactive; RECQ1 inh-1: 10µM; TRb SRC2 PPI: inactive; GoLoco inh red: inactive; RECQ1 inh conf: 7.94µM; RECQ1 ADP FP: inactive

What do the screens show for `CN1/C(=C\C(=O)COC(=O)Cn2nnc(-c3ccccc3)n2)C(C)(C)c2ccccc21`?
BLM helicase inh: inactive; TexasRed fluor: inactive; APE1 inh: inactive; RECQ1 inh-1: inconclusive; TRb SRC2 PPI: inactive; GoLoco inh red: inactive; RECQ1 inh-2: 44.7µM

What do the screens show for `O=C(O)CCc1nn2c3ccccc3n(CC(=O)c3cccs3)c2nc1=O`?
BLM helicase inh: inactive; TexasRed fluor: inactive; APE1 inh: inactive; RECQ1 inh-1: inactive; TRb SRC2 PPI: inactive; GoLoco inh red: inactive; RECQ1 inh conf: inactive; RECQ1 ADP FP: inactive

What do the screens show for `Cc1sc(-n2cccc2)c(C(=O)O)c1C`?
BLM helicase inh: inactive; TexasRed fluor: inactive; APE1 inh: inactive; RECQ1 inh-1: inconclusive; TRb SRC2 PPI: inactive; GoLoco inh red: inactive; RECQ1 inh-2: inconclusive

What do the screens show for `C=CCn1c(=O)[nH]c2cc(C(=O)N3CCN(c4cccc(Cl)c4)CC3)ccc2c1=O`?
BLM helicase inh: inactive; TexasRed fluor: inactive; APE1 inh: inactive; RECQ1 inh-1: inactive; TRb SRC2 PPI: inactive; GoLoco inh red: inactive

Results for O=C(O)/C=C\C(=O)N1Cc2cc3ccccc3nc2C1 ?
GoLoco inh red: inactive[14.2 µM]

How did COC(=O)Cn1c(=NC(=O)c2ccc(S(=O)(=O)N3CCc4ccccc4C3)cc2)sc2cc(OC)ccc21 do in these assays?
BLM helicase inh: inactive; TexasRed fluor: inactive; APE1 inh: inactive; RECQ1 inh-1: inactive; TRb SRC2 PPI: inactive; GoLoco inh red: inactive; RECQ1 inh conf: inactive; RECQ1 ADP FP: inactive

How did O=C(/C=C/c1ccc2c(c1)OCO2)NC1CCCC1 do in these assays?
BLM helicase inh: inactive; APE1 inh: inactive

Results for Nc1nc2c(ncn2COC(CO)CO)c(=O)[nH]1 ?
BLM helicase inh: inactive; TexasRed fluor: inactive; APE1 inh: inactive; RECQ1 inh-1: inactive; TRb SRC2 PPI: inactive; GoLoco inh red: inactive; RECQ1 inh conf: inactive

What do the screens show for `COc1cccc(-n2c(SCc3cc(=O)oc4cc(O)c(O)cc34)nc3ccccc3c2=O)c1`?
BLM helicase inh: 10µM; TexasRed fluor: inactive; APE1 inh: 10µM; RECQ1 inh-1: 25µM; TRb SRC2 PPI: inactive; GoLoco inh red: inactive; RECQ1 inh-2: 13µM

How did CC(=O)OC1CC2C(C)(C)C(O)CC[C@@]2(C)C2CC[C@@]3(C)C(c4ccoc4)OC(=O)C4O[C@@]43[C@]12C (stereo partly specified) do in these assays?
BLM helicase inh: inactive; TexasRed fluor: inactive; APE1 inh: inactive; RECQ1 inh-1: inactive; TRb SRC2 PPI: inactive; GoLoco inh red: inactive

What do the screens show for `O=C(O)CC/C(=C\c1ccc(N2CCOCC2)c([N+](=O)[O-])c1)c1nc2ccccc2s1`?
BLM helicase inh: inactive; TexasRed fluor: inactive; APE1 inh: inactive; RECQ1 inh-1: inactive; TRb SRC2 PPI: inactive; GoLoco inh red: inactive; RECQ1 inh conf: inconclusive; RECQ1 ADP FP: inconclusive
